Measurements: PubChem BioAssay AID1159580 (chemical genetic matrix, 2015)
The whole screen tested about 5,500 compounds, of which about 2,000 (36%) were called active. Inconclusive results (about 18%) are left out. Cut-off read from the data, not from the text of the source: active = normalized growth mostly below about 0.91 (no sharp cut-off); inconclusive = no clear call, values can overlap the other calls; inactive = mostly above about 0.92. This is one part of the list.

Test: chemical genetic growth profiling, strain panel (AID 1159580);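 note: tested at 20 µM; growth read once vehicle control cultures reached saturation at 30 °C; 1 = growth at the plate median or of vehicle wells; lower values mean less growth of the strain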
Details: growth OD

Measured: normalized growth

CC12CCC(CC1)C(C)(C)O2
inactive: S. cerevisiae deletion strains, locus YJL187C, strain SWE1 (second series), active compounds read low 1 | S. cerevisiae deletion strains, locus YJL187C, strain SWE1, active compounds read low 0.989 | S. cerevisiae deletion strains, locus YJR043C, strain POL32, active compounds read low 0.989 | S. cerevisiae deletion strains, locus YJR066W, strain TOR1, active compounds read low 0.94 | S. cerevisiae deletion strains, locus YKL009W, strain mrt4, active compounds read low 1.03 | S. cerevisiae deletion strains, locus YKL068W, active compounds read low 1.01 | S. cerevisiae deletion strains, locus YKL085W, strain MDH1 (second series), active compounds read low 1.01 | S. cerevisiae deletion strains, locus YKL085W, strain MDH1, active compounds read low 1.01 | S. cerevisiae deletion strains, locus YKL160W, strain elf1, active compounds read low 1 | S. cerevisiae deletion strains, locus YKR001C, strain vps1, active compounds read low 1.01 | S. cerevisiae deletion strains, locus YKR026C, strain gcn3, active compounds read low 0.977 | S. cerevisiae deletion strains, locus YKR091W, strain srl3, active compounds read low 0.993 | S. cerevisiae deletion strains, locus YLL001W, strain dnm1, active compounds read low 0.985 | S. cerevisiae deletion strains, locus YLL026W, active compounds read low 0.977 | S. cerevisiae deletion strains, locus YLL041C, strain sdh2, active compounds read low 0.974 | S. cerevisiae deletion strains, locus YLR027C, strain aat2, active compounds read low 0.97 | S. cerevisiae deletion strains, locus YLR039C, strain RIC1, active compounds read low 1.01 | S. cerevisiae deletion strains, locus YLR058C, strain SHM2, active compounds read low 1.01 | S. cerevisiae deletion strains, locus YLR102C, strain apc9, active compounds read low 1.01 | S. cerevisiae deletion strains, locus YLR113W, strain HOG1, active compounds read low 0.994 | S. cerevisiae deletion strains, locus YLR221C, strain rsa3, active compounds read low 0.98 | S. cerevisiae deletion strains, locus YLR258W, strain gsy2, active compounds read low 0.976 | S. cerevisiae deletion strains, locus YLR262C, strain YPT6 (second series), active compounds read low 1.03 | S. cerevisiae deletion strains, locus YLR262C, strain YPT6, active compounds read low 1 | S. cerevisiae deletion strains, locus YLR268W, strain sec22, active compounds read low 0.994 | S. cerevisiae deletion strains, locus YLR320W, strain mms22, active compounds read low 0.994 | S. cerevisiae deletion strains, locus YLR330W, strain CHS5, active compounds read low 1.01 | S. cerevisiae deletion strains, locus YLR342W, strain FKS1 (second series), active compounds read low 1.04 | S. cerevisiae deletion strains, locus YLR342W, strain FKS1, active compounds read low 0.974 | S. cerevisiae deletion strains, locus YLR357W, strain rsc2, active compounds read low 0.932 | S. cerevisiae deletion strains, locus YLR370C, strain arc18, active compounds read low 0.972 | S. cerevisiae deletion strains, locus YLR371W, strain rom2, active compounds read low 1.02 | S. cerevisiae deletion strains, locus YLR384C, strain iki3, active compounds read low 0.974 | S. cerevisiae deletion strains, locus YLR418C, strain cdc73, active compounds read low 1.05 | S. cerevisiae deletion strains, locus YML016C, strain PPZ1, active compounds read low 1.01 | S. cerevisiae deletion strains, locus YML032C, strain rad52, active compounds read low 1.02 | S. cerevisiae deletion strains, locus YML120C, strain ndi1, active compounds read low 0.988 | S. cerevisiae deletion strains, locus YML124C, strain tub3, active compounds read low 1.02 | S. cerevisiae deletion strains, locus YMR058W, strain fet3, active compounds read low 0.98 | S. cerevisiae deletion strains, locus YMR078C, strain ctf18, active compounds read low 1.01 | S. cerevisiae deletion strains, locus YMR125W, strain sto1, active compounds read low 0.977 | S. cerevisiae deletion strains, locus YMR129W, active compounds read low 0.992 | S. cerevisiae deletion strains, locus YMR205C, strain PFK2, active compounds read low 0.99 | S. cerevisiae deletion strains, locus YMR223W, strain ubp8, active compounds read low 1.03 | S. cerevisiae deletion strains, locus YMR231W, strain pep5, active compounds read low 0.957 | S. cerevisiae deletion strains, locus YMR307W, strain GAS1, active compounds read low 0.998 | S. cerevisiae deletion strains, locus YNL067W, strain RPL9B, active compounds read low 1 | S. cerevisiae deletion strains, locus YNL071W, strain lat1, active compounds read low 0.984 | S. cerevisiae deletion strains, locus YNL183C, strain NPR1, active compounds read low 0.907 | S. cerevisiae deletion strains, locus YNL209W, strain ssb2, active compounds read low 0.98 | S. cerevisiae deletion strains, locus YNL233W, strain BNI4, active compounds read low 1.01 | S. cerevisiae deletion strains, locus YNL248C, strain rpa49, active compounds read low 0.978 | S. cerevisiae deletion strains, locus YNL250W, strain rad50, active compounds read low 0.99 | S. cerevisiae deletion strains, locus YNL271C, strain bni1, active compounds read low 1.01 | S. cerevisiae deletion strains, locus YNL298W, strain CLA4, active compounds read low 1.02 | S. cerevisiae deletion strains, locus YNL307C, strain MCK1, active compounds read low 1.01 | S. cerevisiae deletion strains, locus YNL322C, strain KRE1 (second series), active compounds read low 0.967 | S. cerevisiae deletion strains, locus YNR049C, strain mso1, active compounds read low 0.983 | S. cerevisiae deletion strains, locus YNR052C, strain pop2, active compounds read low 1.01 | S. cerevisiae deletion strains, locus YOL012C, strain htz1 0.871 | S. cerevisiae deletion strains, locus YOL147C, strain pex11, active compounds read low 1.01 | S. cerevisiae deletion strains, locus YOR001W, strain rrp6, active compounds read low 0.98 | S. cerevisiae deletion strains, locus YOR061W, strain CKA2, active compounds read low 1.01 | S. cerevisiae deletion strains, locus YOR069W, strain VPS5, active compounds read low 1 | S. cerevisiae deletion strains, locus YOR070C, strain gyp1, active compounds read low 0.971 | S. cerevisiae deletion strains, locus YOR080W, strain dia2, active compounds read low 0.975 | S. cerevisiae deletion strains, locus YOR083W, strain WHI5, active compounds read low 0.992 | S. cerevisiae deletion strains, locus YOR106W, strain vam3, active compounds read low 0.954 | S. cerevisiae deletion strains, locus YOR136W, strain idh2, active compounds read low 1 | S. cerevisiae deletion strains, locus YOR144C, strain elg1, active compounds read low 1.01 | S. cerevisiae deletion strains, locus YOR184W, strain ser1, active compounds read low 1 | S. cerevisiae deletion strains, locus YOR231W, strain MKK1, active compounds read low 1.01 | S. cerevisiae deletion strains, locus YOR265W, strain rbl2, active compounds read low 0.999 | S. cerevisiae deletion strains, locus YOR270C, strain vph1, active compounds read low 1.02 | S. cerevisiae deletion strains, locus YOR290C, strain snf2, active compounds read low 0.979 | S. cerevisiae deletion strains, locus YOR316C, strain cot1, active compounds read low 1.02 | S. cerevisiae deletion strains, locus YPL051W, strain arl3, active compounds read low 0.973 | S. cerevisiae deletion strains, locus YPL055C, strain LGE1, active compounds read low 1.02 | S. cerevisiae deletion strains, locus YPL078C, strain atp4, active compounds read low 0.995 | S. cerevisiae deletion strains, locus YPL106C, strain sse1, active compounds read low 0.978 | S. cerevisiae deletion strains, locus YPL240C, strain hsp82, active compounds read low 0.968 | S. cerevisiae deletion strains, locus YPL256C, strain CLN2, active compounds read low 0.977 | S. cerevisiae deletion strains, locus YPR119W, strain clb2, active compounds read low 1.02 | S. cerevisiae deletion strains, locus YPR141C, strain kar3, active compounds read low 1.03 | S. cerevisiae deletion strains, locus YPR163C, strain tif3, active compounds read low 1.02 | S. cerevisiae deletion strains, locus YPR167C, strain met16, active compounds read low 1.02 | S. cerevisiae deletion strains, strain wtn01, active compounds read low 1.03 | S. cerevisiae strains, strain wild type, active compounds read low 1.01
